These results are taken from PubChem BioAssay (NCATS).

Test [1] in a line: qHTS assay to identify small molecule inhibitors of chordoma cells - UCH-1 (AID 1259355). Also: nearly all actives have a fitted effect of over 55% in size. A digest of the protocol: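 Luminescent ATP read-out (CellTiter-Glo, 30min at room temperature) measured viability of UCH-1 cells exposed for 48hr to test drugs at 15 concentrations, co-dosed with a five-agent combination of auranofin, camptothecin, doxorubicin, rubitecan and topotecan.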
(In qHTS, concentration-response curves come from the screen itself.)

The nature of test [2]: qHTS assay to identify small molecule inhibitors of chordoma cells - UCH-2 (AID 1259356). Also: series mostly up to about 46 µM.
The nature of test [3]: P-glycoprotein substrates identified in KB-8-5-11 adenocarcinoma cell line, qHTS therapeutic library screen (AID 1346987). Also: nearly all actives have a fitted effect of over 65% in size. Also: potency is read from the fitted curve at half-maximal effect. The note with it: outcome: dose series up to 44.5 µM unless noted. A digest of the protocol:
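KB-8-5-11: colchicine-selected sub-line of KB-3-1 over-expressing P-gp; assay medium lacked colchicine. 72 h drug exposure at 37 degree C, CellTiter-Glo.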

Where “and” joins values, the source holds several entries; their conditions need not be identical. Equal values may be shown once. Records with an inconclusive call do not appear. Calls of active or inactive are those of the source. Calls follow the shape of the dose curve; as a rule, active = well fitted curve in the direction sought with a large enough effect; inconclusive = small, poorly fitted or top-dose-only effect, or another doubt; inactive = no such curve, though single readings can be large; an effect the other way counts as inactive or inconclusive.

Take `CC(CCc1ccc(O)cc1)NCC(O)c1ccc(O)cc1` (stereo unspecified): the Potency result in test [1], in test [2] and in test [3] was “inactive” in each case.

Regarding `CC[C@H]1OC(=O)[C@H](C)[C@@H](O[C@H]2C[C@@](C)(OC)[C@@H](O)[C@H](C)O2)[C@H](C)[C@@H](O[C@@H]2O[C@H](C)C[C@H](N(C)C)[C@H]2O)[C@](C)(O)C[C@@H](C)CN(C)[C@H](C)[C@@H](O)[C@]1(C)O`, the Potency result in test [1], in test [2] and in test [3] was “inactive” each time.

`Nc1nc2c(c(=O)[nH]1)N(C=O)C(CNc1ccc(C(=O)N[C@@H](CCC(=O)O)C(=O)O)cc1)CN2` (stereo partly specified): the Potency result in test [1], in test [2] and in test [3] was “inactive” each time.

On to `CC1(C)C(\C=C/C=C\C=C/C=C2/N(CCCCS(=O)(=O)O)c3ccc4ccccc4c3C2(C)C)=[N+](CCCCS(=O)(=O)[O-])c2ccc3ccccc3c21`, for which the Potency result in test [1], in test [2] and in test [3] was “inactive” throughout.

In the case of `O=C1N=C2SCCN2C(=O)C1Cc1ccc(Cl)cc1` (stereo unspecified), the Potency entry in test [1], in test [2] and in test [3] was “inactive” each time.

On to `CCC(Cc1c(I)cc(I)c(O)c1I)C(=O)O` (stereo unspecified), for which the Potency entry in test [1], in test [2] and in test [3] was “inactive” in each case.

Regarding `CC1=CC(=O)NS(=O)(=O)O1`, the Potency entry in test [1], in test [2] and in test [3] was “inactive” throughout.

`F[Si-2](F)(F)(F)(F)F`: the Potency entry in test [1], in test [2] and in test [3] was “inactive” each time.

As to `O.O.O.O.O.O.O.O=S(=O)([O-])[O-].[Co+2]`, the Potency result in test [1], in test [2] and in test [3] was “inactive” throughout.

For the compound `CC(=NCc1ccccc1)c1ccccc1O`, the Potency result in test [1], in test [2] and in test [3] was “inactive” each time.

For `O=C(O)COc1ccc(CCNS(=O)(=O)c2ccccc2)s1`, the Potency result in test [1], in test [2] and in test [3] was “inactive” throughout.

Regarding `CC(=O)Nc1ccc(NC(=S)NC(=O)c2ccc(C(C)(C)C)cc2)cc1`, the Potency result in test [1] and in test [2] was “inactive” throughout. For the same compound, the Potency in test [3] was 6.51 µM (active) and 9.2 µM (active).
